# Experimental data published in PubChem BioAssay (NCATS).
# A number with no mark means an inactive call. Results filed as inconclusive are left out. A call without a number means that no potency is given here. Calls of active or inactive are those of the source. Unless noted, the call rests on the fitted dose curve; in most records, active means well fitted curve in the direction sought with a large enough effect; inconclusive means small, poorly fitted or top-dose-only effect, or another doubt; inactive means no such curve, though single readings can be large; an effect the other way counts as inactive or inconclusive.
# Tests used:
# [1] = P-glycoprotein substrates identified in KB-8-5-11 adenocarcinoma cell line, qHTS therapeutic library screen (AID 1346987); further: nearly all actives have a fitted effect of over 65% in size; on activity change, negative = cytotoxicity: series mostly up to about 44 µM
# How it was run: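 Compounds are pinned in dose-response onto KB-8-5-11 cells (500 cells/well, colchicine-free medium) and left 72 h at 37 degree C. CellTiter-Glo luminescence then yields AC50 values.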
# [2] = molecular target: Furin (Homo sapiens) (UniProt P09958); assay: Furin counterscreen qHTS for Zika virus inhibitors (AID 1347149);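 further: purified recombinant full-length human furin enzyme at 5 nM; fluorescence gain from furin cutting a BOC-RVRR-AMC peptide substrate over 15 min; top concentration of the series differs between compounds; nearly all actives have a fitted effect of over 70% in size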
# How it was run: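 Counterscreen measures cleavage of 2 microM BOC-RVRR-AMC, below its ~15 microM Km, by 5 nM full-length human furin at pH 7.0 after a 15-min compound preincubation. Inhibition derives from the 15-min fluorescence increase at 37C.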
# [3] = molecular target: Peroxisome proliferator-activated receptor alpha (Homo sapiens) (UniProt Q07869); assay: qHTS assay for small molecule agonists of the peroxisome proliferator-activated receptor alpha (PPARalpha) signaling pathway (AID 651778); conditions: PathHunter PPARalpha complementation, chemiluminescence, 6 h; active compounds read high
# How it was run: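 Cells plated at 2,000/well and held overnight at 37 C, 5% CO2, then compound added by pin tool for 6 hr; after PathHunter detection reagent and 60 min at room temperature, chemiluminescence from enzyme complementation was read.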
# [4] = qHTS assay for small molecule agonists of the antioxidant response element (ARE) signaling pathway measured by Nrf2-dependant transcriptional activity - cell viability counter screen (AID 720653; active means well fitted curve in the direction sought with a large enough effect in the repeat runs; an effect the other way counts as inactive or inconclusive); conditions: ARE-bla HepG2 viability, CellTiter-Glo ATP luminescence, 16 h; active compounds read low
# How it was run: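 ARE-bla HepG2 cells (2,000/well) rested 5 hrs at 37C/5% CO2, then exposed to compounds in DMSO for 16 hrs. Viability was read in the same wells as intracellular ATP by luminescence, 30 min at room temperature after reagent addition.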
# [5] = qHTS assay for cell viability of HEK293 cells (AID 743288); conditions: ATP luminescence (CellTiter-Glo), 18 h, active compounds read low; further: nearly all actives have a fitted effect of over 50% in size
# How it was run: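 HEK293, 18 h, 37 C, ATP luminescence. Cells at 2,000/well were allowed at least 5 h to settle before dosing; CellTiter-Glo developed 30 min at RT.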
# [6] = qHTS assay for cell viability of the p53RE-bla HCT-116 cell line (AID 743292); further: nearly all actives have a fitted effect of over 55% in size
# How it was run: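 CellSensor p53RE-bla HCT-116 cells, 4,000/well, preincubated 5 h at 37 C, then exposed to compounds in DMSO for 16 h at 37 C. Viability read as CellTiter-Glo luminescence (intracellular ATP) after 30 min at room temperature.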
# Furin (Homo sapiens), sequence (P09958 whole entry, looked up): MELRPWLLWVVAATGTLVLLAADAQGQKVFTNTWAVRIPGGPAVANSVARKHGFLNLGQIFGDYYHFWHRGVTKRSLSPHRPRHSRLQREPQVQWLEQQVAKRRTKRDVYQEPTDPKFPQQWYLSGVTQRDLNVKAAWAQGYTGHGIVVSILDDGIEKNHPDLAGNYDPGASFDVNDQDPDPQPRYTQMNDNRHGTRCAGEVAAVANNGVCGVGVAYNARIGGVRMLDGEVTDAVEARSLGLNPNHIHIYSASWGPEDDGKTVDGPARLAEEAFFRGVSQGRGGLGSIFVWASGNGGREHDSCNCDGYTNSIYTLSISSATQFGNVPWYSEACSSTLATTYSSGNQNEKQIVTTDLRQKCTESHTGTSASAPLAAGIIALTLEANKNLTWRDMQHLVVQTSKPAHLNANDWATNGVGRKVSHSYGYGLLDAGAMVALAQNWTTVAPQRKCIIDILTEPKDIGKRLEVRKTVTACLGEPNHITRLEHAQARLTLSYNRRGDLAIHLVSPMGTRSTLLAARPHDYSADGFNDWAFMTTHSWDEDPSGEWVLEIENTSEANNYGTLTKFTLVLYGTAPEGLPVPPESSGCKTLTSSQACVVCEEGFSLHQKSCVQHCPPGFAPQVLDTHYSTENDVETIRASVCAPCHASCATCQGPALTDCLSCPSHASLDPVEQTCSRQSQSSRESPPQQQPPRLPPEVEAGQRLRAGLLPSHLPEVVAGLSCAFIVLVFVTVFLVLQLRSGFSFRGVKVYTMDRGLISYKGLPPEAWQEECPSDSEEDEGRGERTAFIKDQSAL
# Peroxisome proliferator-activated receptor alpha (Homo sapiens), sequence (Q07869 whole entry, looked up): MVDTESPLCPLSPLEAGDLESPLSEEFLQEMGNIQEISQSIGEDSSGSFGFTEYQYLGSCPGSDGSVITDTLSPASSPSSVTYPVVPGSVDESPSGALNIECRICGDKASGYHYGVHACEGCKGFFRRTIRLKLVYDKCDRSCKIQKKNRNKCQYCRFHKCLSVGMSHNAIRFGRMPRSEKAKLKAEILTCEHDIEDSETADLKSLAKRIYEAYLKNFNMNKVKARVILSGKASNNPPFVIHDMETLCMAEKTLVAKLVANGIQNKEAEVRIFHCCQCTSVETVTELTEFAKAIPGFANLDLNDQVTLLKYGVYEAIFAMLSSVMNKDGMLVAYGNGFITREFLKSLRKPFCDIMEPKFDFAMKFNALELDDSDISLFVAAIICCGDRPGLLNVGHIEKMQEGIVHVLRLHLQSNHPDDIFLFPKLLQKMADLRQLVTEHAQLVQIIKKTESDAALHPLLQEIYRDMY
structure (smiles),measurement,setting,value
CC1=CC(=O)CC(C)(C)C1CCC(C)O[C@@H]1O[C@H](CO)[C@@H](O)[C@H](O)[C@H]1O (some centres not stated),Potency,[1],inactive
COc1ccc(/C=C/C(=O)O[C@@H]2[C@@H](O[C@@H]3O[C@H](CO)[C@@H](O)[C@H](O)[C@H]3O)[C@@H](O)[C@H](O[C@H]3C4C=CO[C@@H](O[C@@H]5O[C@H](CO)[C@@H](O)[C@H](O)[C@H]5O)C4[C@@]4(CO)O[C@@H]34)O[C@H]2C)cc1 (some centres not stated),"activity change, negative = cytotoxicity",[1],2.62% [at 9.29 µM]
CC1=C(C)C(=O)OC(C(C)C2C(O)CC3C4C5OC5C5(O)CC(OC6OC(CO)C(OC7OC(C)C(O)C(O)C7O)C(O)C6O)CC(O)C5(C)C4CCC32C)C1 (configuration not stated),Potency,[1],inactive
CCOC(=O)C(CCc1ccccc1)NC1CCCN2CCCC(C(=O)O)N2C1=O (configuration not stated),Potency,[1],inactive
N[C@@H](CC(=O)Nc1ccc(Oc2cc(F)c(F)cc2Br)cc1)C(=O)O,Potency,[1],inactive
O=C(O)CC1(O)C(=O)Nc2ccccc21 (configuration not stated),Potency,[1],inactive
CC1(C)CC[C@]2(C(=O)O)CC[C@]3(C)C(=CCC4[C@@]5(C)CC[C@H](O)C(C)(C)C5CC[C@]43C)C2C1 (some centres not stated),Potency,[1],inactive
COc1ccc(C2C(C(=O)O)C(C(=O)O)C2c2ccc(OC)cc2O[C@@H]2O[C@H](CO)[C@@H](O)[C@H](O)[C@H]2O)c(O[C@@H]2O[C@H](CO)[C@@H](O)[C@H](O)[C@H]2O)c1 (some centres not stated),Potency,[1],inactive
O=C(O)[C@H]1Cc2ccccc2CN1,"activity change, negative = cytotoxicity",[1],6.15% [at 5.11 µM]
Cc1oc2nc3c(c(NC(=O)CN4CCCC4=O)c2c1C)CCCC3,Potency,[1],inactive
CCC1(O)CC2c3cc(OC)c(OC)cc3CCN2CC1CC(C)C (configuration not stated),Potency,[1],inactive
O=C(O)c1ccncc1Nc1nn(CCN2CCC(F)(F)CC2)c2ccc(F)cc12,Potency,[1],inactive
COc1cccc(CNc2ccc(S(=O)(=O)Nc3nc4ccccc4s3)cc2)c1O,Potency,[1],inactive
same,Potency,[2],inactive
C/C=C1\[C@H](O[C@@H]2O[C@H](CO)[C@@H](O)[C@H](O)[C@H]2O)OC=C(C(=O)O)[C@H]1CC(=O)OCCc1ccc(O)cc1,Potency,[1],inactive
COc1ccc(C2(O)c3ccccc3NC(=O)C2OC)cc1 (configuration not stated),Potency,[1],inactive
COc1cc(Nc2nc3ccccc3nc2NS(=O)(=O)c2cccc(NC(=O)c3ccc(C)c(OC)c3)c2)cc(OC)c1,Potency,[2],inactive
CC1C(O)C(O)C2C(C(=O)OCCc3ccc(O)cc3)=COC(O[C@@H]3O[C@H](CO)[C@@H](O)[C@H](O)[C@H]3O)C12 (some centres not stated),Potency,[1],inactive
same,Potency,[2],inactive
C[C@]1(O)CC[C@@H]2C(C(=O)O)=CO[C@@H](O[C@@H]3O[C@H](CO)[C@@H](O)[C@H](O)[C@H]3O)[C@@H]21,Potency,[1],inactive
O=C(O)C1(c2ccc(-c3ccc(Cl)c(Cl)c3)c(F)c2)CC1,Potency,[1],inactive
same,Potency,[2],inactive
C=C1Cc2c(Cl)cc3[nH]c4c5c3c2[C@@]2(O)[C@@H]1C[C@@H]2C(C)(C)O[C@H]5C1CC[C@@]2(O)[C@@]35O[C@@H]3[C@H]3OC(C)(C)[C@H]3O[C@H]5CC[C@]2(C)[C@@]41C (some centres not stated),Potency,[1],inactive
CC(=O)O[C@@]1(C)[C@@H]2CC(=C(C)C)C(=O)C[C@@]2(C)CC[C@H]1OC(=O)C1(C)OC1C (some centres not stated),Potency,[1],inactive
C=C1CCC2C(C)(C)CCC[C@]2(C)[C@H]1CC/C(C)=C/C(=O)O (some centres not stated),Potency,[1],inactive
same,Potency,[2],inactive
O=C(/C=C/C=C/c1ccc2c(c1)OCO2)N1CCCCC1,max response,[3],-0.461%
same,max response,[4],3.3%
same,max response,[5],-12.5%
same,outcome,[6],inactive
same,Potency,[1],inactive
C=C1C2CCC3CC2(CC(O)C2(O)C1CC(OC1OC(CO)C(O)C(O)C1O)C2(C)C)CC3(C)O (configuration not stated),Potency,[1],inactive
same,Potency,[2],inactive
C/C(=C\CC/C(C)=C/CC[C@]1(C)CCc2cc(O)cc(C)c2O1)CC/C=C(\C)C(=O)O,Potency,[1],inactive
same,Potency,[2],inactive
CCC(=O)N1CCc2cc(OC)c(O)cc2C1,Potency,[1],inactive
C=C1C(OC(C)=O)CCC2(C)CCC(C(C)(C)O)CC12 (configuration not stated),Potency,[1],inactive
